Assay results as given in publication PMC4336329 (PLoS ONE, 2015).
About 14,000 (4.5%) of roughly 310,000 compounds showed an effect of 50% or more. The effect is printed as a negative number. For the sample, strong results were picked, then their nearest neighbours and some compounds at random.

Each compound was assayed against human ether-à-go-go-related gene (hERG) potassium channel (human, UniProt Q12809) (assay: primary screen, population patch clamp on CHO cells stably expressing hERG; higher = less effect of the substance).
Sequence of human ether-à-go-go-related gene (hERG) potassium channel (Q12809 whole entry, looked up): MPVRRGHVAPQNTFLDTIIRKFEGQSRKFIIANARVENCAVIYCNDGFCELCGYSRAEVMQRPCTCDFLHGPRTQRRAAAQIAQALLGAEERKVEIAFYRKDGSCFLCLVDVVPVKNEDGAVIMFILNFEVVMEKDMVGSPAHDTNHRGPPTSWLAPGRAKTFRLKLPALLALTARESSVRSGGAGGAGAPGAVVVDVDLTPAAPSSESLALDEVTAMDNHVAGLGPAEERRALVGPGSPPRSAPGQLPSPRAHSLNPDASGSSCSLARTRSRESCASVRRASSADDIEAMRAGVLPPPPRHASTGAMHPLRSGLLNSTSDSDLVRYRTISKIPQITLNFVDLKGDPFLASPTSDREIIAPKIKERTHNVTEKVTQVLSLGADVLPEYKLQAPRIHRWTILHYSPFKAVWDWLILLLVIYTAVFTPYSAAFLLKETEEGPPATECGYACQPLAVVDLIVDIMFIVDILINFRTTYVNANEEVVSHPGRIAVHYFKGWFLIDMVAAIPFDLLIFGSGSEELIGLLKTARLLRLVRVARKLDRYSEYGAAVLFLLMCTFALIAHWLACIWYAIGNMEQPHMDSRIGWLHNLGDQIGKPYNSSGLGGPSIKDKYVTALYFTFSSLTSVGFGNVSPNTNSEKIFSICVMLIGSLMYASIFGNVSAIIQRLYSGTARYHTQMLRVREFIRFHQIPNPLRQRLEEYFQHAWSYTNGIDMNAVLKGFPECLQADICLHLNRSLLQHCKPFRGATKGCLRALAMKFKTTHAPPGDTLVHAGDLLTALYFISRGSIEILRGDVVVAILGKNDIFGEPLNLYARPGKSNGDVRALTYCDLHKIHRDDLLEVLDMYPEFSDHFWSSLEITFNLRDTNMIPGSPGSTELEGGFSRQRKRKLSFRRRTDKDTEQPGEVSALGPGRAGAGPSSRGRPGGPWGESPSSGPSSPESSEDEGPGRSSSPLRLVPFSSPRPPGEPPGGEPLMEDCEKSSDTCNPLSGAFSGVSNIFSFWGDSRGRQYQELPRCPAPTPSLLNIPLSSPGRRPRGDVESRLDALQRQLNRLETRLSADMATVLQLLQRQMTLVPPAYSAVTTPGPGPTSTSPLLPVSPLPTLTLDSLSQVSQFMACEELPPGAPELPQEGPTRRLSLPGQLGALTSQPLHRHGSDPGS
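Further: peak tail current of the secondary pulse compared with the same well before compound.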

| SMILES | hERG current change (%, negative = inhibition) at 10uM |
| --- | --- |
| NS(=O)(=O)c1ccc(CCNC(=O)c2ccccc2OCc2ccc(F)cc2)cc1 | 4.16% |
| Nn1c(SC/C=C/c2ccccc2)nnc1-c1cccnc1 | 23.4% |
| O=C(CSCc1ccc([N+](=O)[O-])cc1)NC1CC1 | -29.7% |
| Cc1ccc2c(cnn2C(=O)CCCC(=O)NC(C)c2ccccc2)c1 (stereo not shown) | -5.97% |
| Cl.NCCC(=O)N1c2ccccc2Sc2ccc(Cl)cc21 | -10.8% |
| N#Cc1cc2c(nc1SCC(=O)O)CCCCC2 | 3.05% |
| O=c1[nH]c(/C=C\c2ccccc2F)nc(O)c1[N+](=O)[O-] | 17.5% |
| O=C(c1ccc2c(c1)OCO2)C1CCCN(C(=O)C2CCOCC2)C1 (stereo not shown) | 7.74% |
| Cc1ccccc1-c1nc(CS(=O)CC(=O)NCc2ccccc2)c(C)o1 (stereo not shown) | -21% |
| Cc1c(C)n(-c2ccccc2)c2ncnc(NCCCN(C)C)c12 | 0.841% |
| COc1ccc(N2CCN(C(=O)CC(NC(N)=O)c3cccc(Oc4ccccc4)c3)CC2)cc1 (stereo not shown) | -7.97% |
| COC(C[C@H]1O[C@H]1C(=O)[C@H](C)OCc1ccccc1)OC | 14.5% |
| CCOc1ccc(/C=N/NC(=O)c2ccc(Cn3cc(Br)cn3)o2)cc1 | -56.4% |
| Cc1ccc(C(=O)C2CCN(S(=O)(=O)c3c(C)noc3C)CC2)cc1 | -67.3% |
| Cc1ccc(S(=O)(=O)N2CCN(Cc3ccccc3C(F)(F)F)CC2)cc1 | -5.53% |
| Cc1cc2c(cc1S(=O)(=O)N(C)C1CCCCC1)OCC(=O)N2 | 7.2% |
| CCn1cc(C(=O)NCCCOC)c(=O)c2cc(S(=O)(=O)N3CCC(C)CC3)ccc21 | -10.3% |
| CCO.NCCc1c[nH]c2ccc(C(N)=O)cc12.O=C([O-])/C=C\C(=O)[O-] | 11.6% |
| Cc1cccn2c(=O)c3cc(S(=O)(=O)c4ccccc4)c(=N)n(CC4CCCO4)c3nc12 (stereo not shown) | -15.3% |
| CCOC(=O)N1CCN(Cc2nc(N)nc(Nc3ccc(OCC)cc3)n2)CC1 | -67.6% |
| Cc1ccc2c(CN3CCCCC3)cc(=O)oc2c1 | -16.1% |
| CN(C)S(=O)(=O)c1cccc(-c2cn3ccccc3n2)c1 | -2.91% |
| C/C=C/c1ccc(OCCCCN2CC(C)CC(C)C2)c(OC)c1.O=C(O)C(=O)O (stereo not shown) | -81.6% |

| SMILES | hERG current change (%, negative = inhibition) at 10uM |
| --- | --- |
| O=C(CCCn1c(SCC(=O)NCC2CCCO2)nc2ccccc2c1=O)NCc1ccccc1 (stereo not shown) | -29.6% |
| CCCCn1c(-c2csc(C(C)C)c2)n[nH]c1=S | 20.9% |
| Cc1ccc(NC(=O)/C(=C\c2ccccc2)NC(=O)/C=C/c2ccccc2)cc1 | -12.9% |
| Cc1cc(C)nc(-n2nc(C)c(Sc3ccc(F)cc3)c2N)n1 | -61.7% |
| COc1ccc(Cl)cc1C(=O)NCC(c1ccco1)N(C)C (stereo not shown) | -4.19% |
| CC1(c2ccccc2)NC(=S)N2C1NC(=S)N2c1ccccc1 (stereo not shown) | 10.2% |
| CCOC(=O)c1csc(NNC=O)n1 | 6.73% |
| O=S(=O)(c1ccc2c(c1)CCN2)N1CCCC1 | -1.58% |
| CCCc1nc(C)c2c(=O)[nH]c(-c3cc(S(=O)(=O)N4CCN(CC)CC4)ccc3OCC)nn12.O=C(O)CC(O)(CC(=O)O)C(=O)O | 0.215% |
| CCOC(=O)c1ccc2cccc(C)n2c1=O | 3.05% |
| O=[N+]([O-])c1ccccc1/C=C/C=N/n1c(-c2ccc(Cl)cc2)n[nH]c1=S | 17.5% |
| CCN(CC)S(=O)(=O)c1ccc(N2CCCC2)c(NC(=O)c2ccncc2)c1 | -22.6% |
| CCn1c(=O)n(CCc2ccccc2)c(=O)c2c3c(sc21)CCCC3 | 1.05% |
| Cc1cc(C)n2nc(SC(C)C(=O)N3CCC4(CC3)OCCO4)nc2n1 (stereo not shown) | -0.197% |
| NS(=O)(=O)c1ccc(CCNC(=O)c2cc(-c3ccccc3)nc3ccccc23)cc1 | -10.4% |
| COc1ccc(C)c2sc(N(CCCN(C)C)C(=O)c3ccc4c(c3)OCCO4)nc12.Cl | -75.6% |
| CCOc1cc(/C=N/O)ccc1OS(=O)(=O)c1ccc(C)cc1 | -5.21% |
| Cc1cccc(OCc2nnc(SCC(=O)Nc3cccc(C(=O)N4CCOCC4)c3)o2)c1C | -2.16% |
| COc1cccc(N/C(=N/C(=S)Nc2ccc(C)cc2C)Nc2nc(C)cc(C)n2)c1 | 0.704% |
| CCS(=O)(=O)N1CCC(C(=O)NCCCN2CCN(c3ccccc3F)CC2)CC1 | -16.3% |
| COc1cc(Cl)c(CN2CCC(CCC(=O)NC3CC3)CC2)cc1OC | -66.2% |
| Cc1oc(-c2cccc(F)c2)nc1CN1CCCCC1CCn1cccn1 (stereo not shown) | -73.1% |
| CC1CCCN(C(=O)c2ccc(Br)c(S(=O)(=O)N3CCOCC3)c2)C1 (stereo not shown) | -7.24% |

| SMILES | hERG current change (%, negative = inhibition) at 10uM |
| --- | --- |
| NNC(=O)c1c(O)c2cccc3c2n(c1=O)CCC3 | 22.4% |
| CC(C)c1ccc(S(=O)(=O)N2CCN(C(=O)CN3C(=O)NC(C)(c4ccccc4)C3=O)CC2)cc1 (stereo not shown) | -31.6% |
| O=C(CSc1ccc(Cl)cc1Cl)N1CCC(c2nc3ccccc3s2)CC1 | -14.5% |
| NC(=O)C1CCN(c2oc(-c3ccccc3)nc2S(=O)(=O)c2ccc(Br)cc2)CC1 | -55.9% |
| CC1CCCCN1C(=O)c1c([N+](=O)[O-])cnn1C (stereo not shown) | 18.7% |
| Cc1cnc(C(=O)Nc2ccc(N3CCN(C(=O)OC(C)(C)C)CC3)cc2)cn1 | 14.1% |
| CCC(CC)NC(=O)COC(=O)c1ccc(OCC(=O)Nc2ccccc2OC)c(OC)c1 | 11.4% |
| COc1ccc(CNC(=O)CN(Cc2ccc(C)cc2)C(=O)c2csnn2)cc1 | -36.1% |
| Cc1ccc(Oc2nc3ccccc3n3cccc23)cc1 | -10.1% |
| COc1ccccc1NC(=O)Cn1c([N+](=O)[O-])cnc1C | 11% |
| O=C(c1ccccc1C(=O)N1CCN(c2ccccc2F)CC1)N1CCN(c2ccccc2F)CC1 | -31% |
| CCN1CCN(CC(O)COC(c2ccccc2)c2ccccc2C)CC1.O=C(O)C(=O)O (stereo not shown) | -10.6% |
| COc1ccccc1/C=C1\SC(=O)N(CC(=O)N(C)C2CCS(=O)(=O)C2)C1=O (stereo not shown) | 11.5% |
| COc1ccc2c(c1)c(/C=C/c1cc[n+](C)cc1)cn2C.[I-] | 12.9% |
| CC(C)CC(COCc1ccc(C(F)(F)F)cc1)N1CCN(C(=O)c2ccc(C(F)(F)F)cc2)CCC1=O (stereo not shown) | -16.7% |
| C=C(C)Cn1c(-c2ccccc2)nc2ccccc21 | -64.9% |
| CCOC(=O)c1c(CN2CCN(c3ccccc3)CC2)oc2cc(Br)c(O)cc12.Cl | 14.3% |
| O=C(NCCCN1CCOCC1)c1cccc(S(=O)(=O)Nc2ccc(F)cc2)c1 | -23.3% |
| O=C(CSc1cn(Cc2cccc(F)c2)c2ccccc12)NCc1ccc(F)cc1 | 9.86% |
| Cc1cc(S(=O)(=O)N2CCCC(C(=O)Nc3ccc(C(=O)O)cc3)C2)ccc1Cl (stereo not shown) | 10.2% |
| CCCCN(Cc1ccccc1)C1CCN(Cc2ccccc2)CC1 | -53.5% |
| COc1ccc(/C=C/CN2CCC(Oc3ccc(C(=O)N4CCCCC4)cc3)CC2)cc1 | -53.6% |
| Cn1nccc1C(=O)N/N=C/c1cccnc1 | -14.8% |

| SMILES | hERG current change (%, negative = inhibition) at 10uM |
| --- | --- |
| COc1ccc(OCCOCCN2CCc3ccccc3C2)cc1 | -69.9% |
| Cc1ccc(-n2c(SCC(=O)N3CCOCC3)nnc2-c2ccncc2)cc1C | -10.6% |
| O=C(NC(CO)Cc1ccccc1)c1ccccc1 (stereo not shown) | -10.5% |
| O=C(Cn1c(=O)c(=O)n(Cc2ccccc2)c2ccc(Cl)cc21)Nc1ccc(F)cc1F | 21.3% |
| COc1ccccc1C(CC(=O)Nc1ccc(Cl)cc1)c1ccc(OC(C)C)cc1 (stereo not shown) | 1.17% |
| CCN(CC)C(=O)Oc1ccc(Br)cc1C(=O)Nc1ccc(F)c(Cl)c1 | 2.76% |
| CC(=O)N1C(Nc2ccc(Cl)cc2)CCN1c1ccccc1 (stereo not shown) | 9.96% |
| CC(C)Cn1c(N2CCN(C(=O)c3cccs3)CC2)nc2ccccc21 | -73.6% |
| CCOC(=O)C(Cc1ccccc1)C(=O)Nc1cccc2ccccc12 (stereo not shown) | -11.8% |
| Cc1ccc(OCC(=O)N2CCN(C(=O)c3cccc(F)c3)CC2)cc1 | -13.3% |
| NC(=O)c1ccc[n+](CC(=O)c2ccc(NC(=O)c3ccccc3)cc2)c1.[Br-] | 27.1% |
| COCCNC(=O)c1cccc(OC2CCN(Cc3ccccc3C)CC2)c1 | 6.34% |
| Cc1cccc(Nc2nc(N)nc(CN3CCN(c4ccccc4F)CC3)n2)c1 | -68.2% |
| COc1ccc(OCC(=O)N/N=C2\CCc3ccccc32)cc1 | -23.9% |
| CCOC(=O)c1cc2oc(C)cc2n1CC(=O)OC1CCCCC1 | -5.5% |
| Clc1ccc(C[n+]2cc(-c3ccccc3)n3c2CCC3)cc1.[Cl-] | -33.5% |
| Br.N=c1n(CCN2CCOCC2)c2ccccc2n1Cc1ccccc1Br | -72.9% |
| O=C(Nc1ccc(F)cc1F)N1CCN(CCc2ccccc2)CC1 | -15.6% |
| Cc1c(CN(C)C(=O)/C=C/c2ccc([N+](=O)[O-])cc2)cnn1C | -69.6% |
| CC(=O)N1CCN(S(=O)(=O)c2ccc3c(c2)OCCO3)CC1 | 10.5% |
| Cc1ccc(N2CC(C(=O)N/N=C/c3cccc([N+](=O)[O-])c3)CC2=O)cc1 (stereo not shown) | -22.2% |
| CN(C)CCN(C(=O)c1ccc2ccccc2c1)c1nc2cc3c(cc2s1)OCCO3.Cl | 7.59% |
